This is a sample that favours compounds with a hit; in the whole collection about 15% have one here.
SARS PLP yeast – blocks SARS-CoV papain-like protease in a yeast assay; S. cerevisiae expressing SARS-CoV PLpro, growth rescue; Potency, µM (highest dose often 32.9 µM), for inactives: at the highest dose activity, positive = growth rescue, hits mostly activators; 330,000 tested, 0.19% active; calls by dose curve; also: potency is read from the fitted curve at half-maximal effect; 0% is about no effect; nearly all actives have a fitted effect of over 55% in size
Pf growth 96h – inhibits malaria parasite growth, 96 h. 320,000 tested, 6.9% active. P. falciparum luciferase reporter growth, 96 h. Potency, µM (doses to about 28.7 µM), without a hit: at the highest dose activity change, negative = inhibition, hits mostly inhibitors; also: potency is read from the fitted curve at half-maximal effect; % is scaled to controls: 0 for no effect and ±100 for the full control effect
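Parasite growth measured via integrated firefly luciferase reporter in P. falciparum. Infected erythrocytes at 2% hematocrit, 0.05% parasitemia final were treated 96 hours at 37 C under 5% CO2, and luminescence was read.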
HCV inh – inhibitors of hepatitis C virus infection; Huh7.5.1 HCVcc-Cre infection, luciferase reporter, 44 h; Potency, µM (top dose mostly 41.8 µM), for inactives: top-dose activity change, negative = inhibition, hits mostly inhibitors; 340,000 tested, 3.4% active; also: potency is read from the fitted curve at half-maximal effect; % is scaled to controls: 0 for no effect and ±100 for the full control effect
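HCVcc-Cre virus at an moi near 0.5 was added right after compound to cells cultured 4 h from seeding (1,000 cells/well). Luciferase activity was determined 44 h later, 15 min after substrate addition at RT.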
HCMV antiviral – blocks human cytomegalovirus replication; AID 1259415; 410,000 tested, 4.5% active; HFF cells, HCMV-luciferase reporter, 72 h; stronger effect = lower value; activity change, negative = inhibition, % at 57.5 µM; in the data active = activity change below about -60%; inconclusive = no clear call, values can overlap the other calls; inactive = above about -39%; also: % is scaled to controls: 0 for no effect and ±100 for the full control effect
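Two compound doses tested in HFFs infected with HCMV-luciferase, MOI 1 PFU/cell, 72 h at 37C. Lysate luminescence read with OneGlo; data normalized against buffer-only and 10uM Salinomycin inhibitor controls.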
Pf growth 48h – inhibits P. falciparum growth in the first generation, 48 h; P. falciparum luciferase growth in erythrocytes, 48 h; Potency, µM (titrated, usually from 28.7 µM), inactives show at the top dose activity change, negative = inhibition, usual class: inhibitors; 310,000 tested, 5.9% active; AID 504832; also: potency is read from the fitted curve at half-maximal effect; % is scaled to controls: 0 for no effect and ±100 for the full control effect
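Luciferase-expressing P. falciparum in infected erythrocytes (2% hematocrit, 0.1% parasitemia final) in RPMI 1640/0.5% Albumax were exposed to compound for 48 hours at 37 C, 5% CO2; growth read as luminescence.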
Sm TGR inh – inhibitors of Schistosoma mansoni thioredoxin glutathione reductase | Potency, µM (titrated, usually from 114 µM), for the others: top-dose activity change, negative = inhibition, most hits filed as inhibitors | Q962Y6 | 360,000 tested, 3% active | purified TGR, DTNB reduction, TNB absorbance 405 nm; also: potency is read from the fitted curve at half-maximal effect; % is scaled to controls: 0 for no effect and ±100 for the full control effect; nearly all actives have a fitted effect of over 60% in size
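Kinetic colorimetric format: TGR-catalysed, NADPH-driven DTNB reduction monitored via TNB absorbance. Enzyme dispensed at 20 nM; compound exposure 15 min at room temperature before reaction start.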
Starred values were filed as active, the others as inactive. Unless noted, calls follow the shape of the dose curve; as a rule, active = well fitted curve in the direction sought with a large enough effect; inconclusive = small, poorly fitted or top-dose-only effect, or another doubt; inactive = no such curve, though single readings can be large; an effect the other way counts as inactive or inconclusive.

CCOC(=O)c1c(C)[nH]c2c1cc(O)c1ccccc12 was read as SARS PLP yeast -6%, Pf growth 96h inconclusive, HCV inh inconclusive, HCMV antiviral -34, Pf growth 48h 0.15µM* and Sm TGR inh -20%.
For S=c1[nH]nc(-c2cccc(Cl)c2)n1CCN1CCCCC1 the results were SARS PLP yeast 3%, Pf growth 96h inconclusive, HCV inh 16%, HCMV antiviral -39, Pf growth 48h 13% and Sm TGR inh -12%.
For O=C(CC1C(=O)NCCN1Cc1cccc(C(F)(F)F)c1)NC1CCCCCC1 (configuration not stated) the results were SARS PLP yeast 1%, Pf growth 96h -6%, HCV inh -23%, Pf growth 48h -8% and Sm TGR inh 22µM*.
For CNC1=C(N(C(C)=O)c2ccc(Br)cc2)C(=O)c2ccccc2C1=O the results were SARS PLP yeast -13%, Pf growth 96h 0.029µM*, HCV inh inconclusive, HCMV antiviral -100*, Pf growth 48h 0.042µM* and Sm TGR inh -14%.
`COc1ccc(-c2cccc(C3CC=CC4C3C(=O)N(Cc3ccccc3)C4c3ccc(OC)c(Cl)c3)c2)cc1` (configuration not stated) gave SARS PLP yeast 1%, Pf growth 96h 9.3µM*, HCV inh -23%, HCMV antiviral -26, Pf growth 48h 12µM* and Sm TGR inh 31%.
For C[C@@H]1CN([C@@H](C)CO)C(=O)c2cccc(NS(C)(=O)=O)c2O[C@H]1CN(C)Cc1ccc(C(=O)O)cc1 the results were SARS PLP yeast -3%, HCV inh 24% and HCMV antiviral -7.
Screening O=C(CCCCC(=O)NN=Cc1ccccc1O)NN=Cc1ccccc1O returned HCV inh inconclusive and HCMV antiviral 12.
COc1ccc(NC(=O)C2=C(C)Nc3ncnn3C2c2ccc[nH]2)cc1 (configuration not stated) was read as HCMV antiviral -5 and Sm TGR inh -1%.
Screening CC(C)(Oc1ccc(C2CCCc3ccccc32)cc1)C(=O)O (configuration not stated) returned Pf growth 96h -7% and Pf growth 48h -7%.
Screening Cc1ccc(-c2nnn(CC(=O)N(Cc3ccco3)C(C(=O)NC3CCCC3)c3cccs3)n2)o1 (configuration not stated) returned SARS PLP yeast 4%, Pf growth 96h inconclusive, HCV inh -26%, HCMV antiviral -8, Pf growth 48h 13µM* and Sm TGR inh -26%.
For CN(CC/C=C1/c2ccccc2CSc2ccccc21)CCCO the results were SARS PLP yeast 9%, Pf growth 96h 13µM*, HCV inh inconclusive, HCMV antiviral 2, Pf growth 48h 12µM* and Sm TGR inh 2%.
Screening CC1CCCCN1S(=O)(=O)c1ccc(C(=O)Nc2nnc(-c3ccco3)o2)cc1 (configuration not stated) returned SARS PLP yeast 5%, Pf growth 96h 4.7µM*, HCV inh inconclusive, HCMV antiviral -70*, Pf growth 48h inconclusive and Sm TGR inh 1%.
`O=c1[nH][nH]cc1C=NCc1cccc(C(F)(F)F)c1` gave SARS PLP yeast -6%, Pf growth 96h 83%, HCV inh -1%, HCMV antiviral -18, Pf growth 48h -11% and Sm TGR inh 12%.
O=C(NC1CCCCCC1)C1CCN(C(=O)N2CCOc3ccccc32)CC1 was read as HCMV antiviral 47 and Sm TGR inh 0%.
For CCOC(=O)c1c(C)[nH]c(C(=O)OCc2ccccc2)c1C the results were SARS PLP yeast -2%, Pf growth 96h -61%, HCMV antiviral 24, Pf growth 48h 161% and Sm TGR inh -8%.
Screening O=C(NCCc1c[nH]c2ccccc12)/C(=C\c1cccs1)NC(=O)c1ccccc1 returned SARS PLP yeast 5%, Pf growth 96h 15µM*, HCV inh -18%, HCMV antiviral inconclusive, Pf growth 48h inconclusive and Sm TGR inh 3%.
`Cc1cc(C)n(C(=O)CNC(=O)c2ccc(Cl)cc2Cl)n1` gave SARS PLP yeast -5%, Pf growth 96h 34%, HCV inh 6%, HCMV antiviral -10, Pf growth 48h 25% and Sm TGR inh -3%.
`C=CCc1cc(/C=C2/NC(=O)NC2=O)cc(OCC)c1O` gave SARS PLP yeast 1%, Pf growth 96h 1µM*, HCV inh -20%, HCMV antiviral -2, Pf growth 48h -4% and Sm TGR inh 50µM*.
`N#CC(=C(O)CN1CCN(c2ccccc2F)CC1)c1nc(-c2ccc(Cl)cc2)cs1` gave HCV inh -16% and HCMV antiviral -17.
For CC(=O)Nc1nonc1-c1nnc(SCC(=O)Nc2cc(Cl)ccc2C)n1C the results were HCMV antiviral -13 and Sm TGR inh 2%.
For Nc1ncc(-c2ccc([N+](=O)[O-])cc2)cn1 the results were SARS PLP yeast -3%, Pf growth 96h -91%, HCV inh -6%, HCMV antiviral -95*, Pf growth 48h 42% and Sm TGR inh 5%.
Screening COc1ccccc1NC(=O)COc1ccc(Br)cc1CNC1CCCC1 returned SARS PLP yeast 1%, Pf growth 96h 7%, HCV inh inconclusive, HCMV antiviral -18, Pf growth 48h 12µM* and Sm TGR inh 8%.
C/C(O)=C(/N=O)C(=O)Nc1ccccc1 was read as SARS PLP yeast -5%, Pf growth 96h 12µM*, HCV inh 18%, HCMV antiviral 0, Pf growth 48h 1% and Sm TGR inh 0%.
For Cc1ccc(CNC(=O)c2cc3cc(C)ccc3n2C)cc1 the results were HCMV antiviral inconclusive and Sm TGR inh -3%.
For O=C(NCc1ccc(Cl)cc1)c1cc2ccccc2oc1=O the results were SARS PLP yeast 2%, Pf growth 96h 5.2µM*, HCV inh 25%, HCMV antiviral -4, Pf growth 48h -5% and Sm TGR inh 4%.
For CCCc1cc(=O)oc2c(CN3CCN(C)CC3)c(O)c(Cl)cc12 the results were SARS PLP yeast 6%, Pf growth 96h -3%, HCV inh -2%, HCMV antiviral 14, Pf growth 48h -5% and Sm TGR inh inconclusive.
For CN(C)N1C(N)=C(C#N)C(c2cccc3ccccc23)C2=C1CC(c1ccccc1)CC2=O (configuration not stated) the results were SARS PLP yeast 0%, Pf growth 96h inconclusive, HCV inh inconclusive, HCMV antiviral -28, Pf growth 48h 9.3µM* and Sm TGR inh -3%.

Screening data from PubChem.
